ANO1 activ: activators or potentiators of mouse TMEM16A chloride channel. HEK293 TMEM16A/YFP-H148Q/I152L, iodide quench fluorescence; hits give low values. hit rate 0.3% among 340,000. Q8BHY3. AID 623877. B-score at 10 µM;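 active = fluorescence-ratio B-score plate-corrected deviation score at least 3 library SD below zero, with starting fluorescence score within 5 deviations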;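 also: channel opened by trigger with iodide after compound preincubation; score built on the fluorescence ratio of max minus min over baseline; more negative score means more quench and so TMEM16A activation or potentiation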
PP5 primary: inhibitors of human protein phosphatase 5 (PP5); inhibition, % at 6.7 µM; P53041; hit rate 0.18% among 320,000; purified PP5c, OMFP substrate fluorescence;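 active = inhibition above the campaign's mean inhibition across all tested compounds plus 3 SD, cut at about 9.5% in these data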
ANO1 block: blocks the mouse calcium-activated chloride channel TMEM16A. AID 588511. normalized B-score (activity score, 25-100; higher = stronger inhibition) at 10 µM. hit rate 1.2% among 310,000. Q8BHY3. HEK293 TMEM16A/YFP iodide influx fluorescence, ionomycin;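 active = ratio plate-corrected score three or more library SD toward inhibition, starting fluorescence score within five deviations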;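 also: score derived from kinetic fluorescence span divided by baseline fluorescence per well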
FID counter: fluorescent intercalator displacement, NS3 helicase counter-screen. hit rate 0.17% among 290,000. inhibition, % at 7.9 µM. DNA fluorescent intercalator displacement, fluorescence; in the data active = inhibition above about 37%;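 also: higher means more ethidium bromide displaced from hairpin DNA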
PREPL inhibitor: human PREPL enzyme inhibition. recombinant PREPL, fluorescence polarization activity-based probe. Q4J6C6. AID 2751. hit rate 0.68% among 320,000. inhibition, % at 5.96 µM; in the data active = inhibition above about 43%
PP1 counter: PP1-alpha (human) inhibition in PP5 counter-screen; inhibition, % at 6.7 µM; P62136; hit rate 0.9% among 320,000; purified PP1alpha, OMFP fluorescence;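 active = inhibition above the mean inhibition of all tested compounds plus 3 SD, computed separately for each screening campaign, cut at about 15% in these data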
Target sequence (P62136 whole entry, looked up): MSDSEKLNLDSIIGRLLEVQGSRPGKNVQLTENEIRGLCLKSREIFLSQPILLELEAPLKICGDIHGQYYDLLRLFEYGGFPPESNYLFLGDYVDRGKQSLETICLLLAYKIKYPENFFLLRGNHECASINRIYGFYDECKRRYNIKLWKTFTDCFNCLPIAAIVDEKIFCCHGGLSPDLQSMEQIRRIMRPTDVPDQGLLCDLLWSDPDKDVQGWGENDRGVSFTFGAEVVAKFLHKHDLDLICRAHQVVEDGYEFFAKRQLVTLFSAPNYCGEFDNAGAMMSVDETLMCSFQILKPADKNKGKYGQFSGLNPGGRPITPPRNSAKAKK
Hits are given with their value; 0 = inactive; - = no result shown. Only some compounds are listed: those with a hit (about 2.7% of all), similar ones and a draw of the others.

SMILES | ANO1 activ | PP5 primary | ANO1 block | FID counter | PREPL inhibitor | PP1 counter
CC(NCc1ccc(S(N)(=O)=O)cc1)C(=O)Nc1ccc([N+](=O)[O-])cc1Cl (stereo unspecified) | -24.1 | 0 | 0 | 0 | 0 | 0
CN(C)S(=O)(=O)c1ccc(S(=O)(=O)N(Cc2ccco2)Cc2ccccc2Cl)cc1 | -19 | 0 | 0 | 0 | 0 | 0
COc1ccc2c(c1)c(CC(=O)Nc1nnc(C3CC3)s1)c(C)n2C(=O)c1ccc(Cl)cc1 | 0 | 0 | 0 | 0 | 0 | 15
CC(C)N1CCC(N2CCN(Cc3ccc(-c4ccccc4Cl)o3)CC2CCO)CC1 (stereo unspecified) | 0 | 0 | 0 | 53.0 | 0 | 0
COc1cccc(CNc2ccc(C)c(Cl)c2)c1 | 0 | 0 | 0 | 0 | 0 | 0
Cc1nc(NCc2ccco2)c2cn[nH]c2n1 | 0 | - | - | - | - | -
CN(C)Cc1c(O)ccc2occ(C(=O)c3ccccc3)c12 | 0 | 0 | 25 | 0 | 0 | 0
Cc1sc2nc(CSc3ccccc3)nc(N3CCC(C(N)=O)CC3)c2c1C | 0 | 0 | 0 | 0 | 0 | 0
COc1cc(S(=O)(=O)Nc2ccc(C)cc2)ccc1N=Cc1c(C)c(C#N)c(=O)n(C)c1O | -6 | 0 | 0 | 0 | 0 | 0
CCN(CC)c1ccc(C=C2SC(=S)NC2=O)cc1 | -5.1 | - | - | - | - | -
O=C(CN(c1cccc(Br)c1)S(=O)(=O)c1ccccc1)N/N=C/c1cc([N+](=O)[O-])ccc1O | 0 | 0 | 0 | - | 0 | 16.5
CN(C)c1ncc(C2=C(Cl)C(=O)C(N3CCCC3)=C(Cl)C2=O)s1 | 0 | 0 | 100 | 0 | 0 | 16.6
CCOC(=O)Cc1cc(=O)n2[nH]c(C)c(-c3ccccc3)c2n1 | 0 | 0 | 0 | 0 | 0 | 15
O=C(c1ccccc1)N1N=C(C(F)(F)F)CC1(O)c1ccccc1 (stereo unspecified) | 0 | 0 | 0 | 0 | 0 | 0
COc1ccccc1C(=O)Nc1ccc(-c2nnn(CC(=O)NCc3ccco3)n2)cc1 | 0 | 0 | 0 | 0 | 0 | 16
C/C(=N\Nc1nc2c(s1)CCCC2)c1ccc(Cl)cc1 | -10.5 | 0 | 0 | 0 | 0 | 0
Cc1cc(NC(=O)c2cc(-c3cccs3)on2)no1 | 0 | 0 | 0 | 0 | 0 | 0
CCOc1ccc(-n2c(=O)c3sccc3n(CC(=O)NCCc3ccc(OC)c(OC)c3)c2=O)cc1 | 0 | 0 | 0 | 0 | 0 | 0
COc1ccc(C(=O)Nc2cc(C)on2)c(OC)c1 | 0 | 0 | 0 | 0 | 0 | 0
Cc1ccc(-c2cc(C(=O)NCCc3ccccn3)c3ccccc3n2)c(C)c1 | 0 | 0 | 0 | 0 | 0 | 0
CCCc1cc(=O)[nH]c(SCc2cc(C(=O)OC)c(C)o2)n1 | 0 | 0 | 0 | 0 | 0 | 0
CCOc1cc(CNCc2ccncc2)cc(Br)c1OCc1ccc(F)cc1 | 0 | 0 | 100 | 0 | 0 | 0
Cc1c(OCC(=O)NC(Cc2ccc(Cl)cc2)C(=O)O)ccc2c(-c3ccccc3)cc(=O)oc12 (stereo unspecified) | 0 | 0 | 0 | 0 | 0 | 17
Cn1c(CSCc2ccccc2)n[nH]c1=S | 0 | 0 | 0 | 0 | 0 | 0
CN(C(=O)c1ccc(C#N)cc1)c1nnc(-c2cnccn2)s1 | -5.2 | 0 | 0 | 0 | 0 | 0
SMILES | ANO1 activ | PP5 primary | ANO1 block | FID counter | PREPL inhibitor | PP1 counter
Cc1ccc(NC(=O)CN(C)C(=O)C(C)OC(=O)c2ccccc2NCCO)cc1 (stereo unspecified) | 0 | 0 | 0 | - | 0 | 0
CCOC(=O)C1CCN(S(=O)(=O)c2cccc(-c3cn4cc(Cl)ccc4n3)c2)CC1 | -21.1 | 0 | 0 | 0 | 0 | 0
CCOc1ccc(N(CC(=O)NN=C2CCN(C)CC2)S(=O)(=O)c2ccc(Br)cc2)cc1 | 0 | - | 0 | 0 | - | -
COc1ccc(C(OCC(O)CNCCc2ccccc2)c2ccc(OC)cc2)cc1 (stereo unspecified) | 0 | - | 0 | 40.5 | - | -
N=c1c(C(=O)NCc2ccco2)cc2c(=O)n3ccccc3nc2n1Cc1ccccc1 | 0 | 0 | 0 | 0 | 0 | 0
Clc1ccc(Cn2ncc3c(N4CCCC4)ncnc32)cc1 | 0 | 0 | 0 | 0 | 0 | 0
O=C(CN1CCc2ccccc2C1)Nc1ccccc1C(=O)NC1CC1 | 0 | 0 | - | - | 0 | 0
O=C(NCc1ccc2c(c1)OCO2)C1CCCN1S(=O)(=O)c1ccc(Cl)cc1 (stereo unspecified) | 0 | 0 | 0 | 0 | 0 | 0
CCOC(=O)c1ccccc1NC(=O)COC(=O)c1ccc(OCC(=O)N2CCOCC2)c(OCC)c1 | 0 | - | - | - | - | -
O=C(/C=C/c1ccco1)Nc1cccc(C(=O)Nc2ccccc2C(=O)O)c1 | 0 | 0 | 0 | 0 | 0 | 0
COc1ccc(NC(=O)CN(C)C(=O)c2ccc(-c3ccccc3Cl)o2)cc1 | 0 | 0 | 0 | - | 0 | 0
C=CCN(C(=O)Cn1nnc2ccccc21)C(C(=O)NCCOC)c1ccc(OC)cc1OC (stereo unspecified) | -6 | 0 | 0 | 0 | 0 | 0
CN=C(Nc1ccc2c(c1)OCO2)SC1CC(=O)N(c2ccccc2)C1=O (stereo unspecified) | 0 | 0 | 25 | 0 | 0 | 0
CCOc1cc(CNc2cccc3ccccc23)cc(Br)c1OCC(=O)NC(C)(C)C | 0 | 0 | 0 | 0 | 56.8 | 0
CCSc1nc2c(c(=O)[nH]c(=O)n2C)n1CC(O)COc1ccccc1C (stereo unspecified) | -4.57 | 0 | 0 | 0 | 0 | 0
Cc1cc(N2C(=O)C(O)=C(C(=O)c3cc4ccccc4o3)C2c2cccs2)no1 (stereo unspecified) | 0 | 0 | 0 | 0 | 0 | 19
N#CC1=C(N)SC(N)=C(C#N)C1c1ccnc2ccccc12 | -28 | 0 | 0 | 0 | 0 | 0
CCN(c1cccc(C)c1)S(=O)(=O)c1ccc(-c2cc(C)no2)s1 | 0 | 0 | 0 | 0 | 0 | 0
S=c1[nH]nc(-c2ccccn2)n1/N=C/c1ccc(Br)s1 | 0 | 0 | 0 | 0 | 0 | 17.0
COc1ccc(NC(=O)c2ccccc2SC)c(OC)c1 | -5.79 | 0 | 0 | 0 | 0 | 0
CCOc1cc2c(C#N)c(N3CCCC3)nc(N)c2c(N)n1 | 0 | 0 | 0 | - | 0 | 0
O=[N+]([O-])c1ccc(O)c(C2=NNC(c3ccccc3F)C2)c1 (stereo unspecified) | 0 | 0 | 100 | 0 | 0 | 0
Cc1nn(-c2ccccc2)c(C)c1NC(=O)COC(=O)c1ccccc1OC(F)F | 0 | 0 | 0 | 0 | 0 | 0
COc1ccc(/C=C/C(=O)OCC(=O)NC(C)CCc2ccccc2)cc1OC (stereo unspecified) | 0 | - | - | - | 0 | -
COc1ccc([N+](=O)[O-])cc1NC(=O)CCS(=O)(=O)c1ccc(Br)cc1 | 0 | 0 | 0 | 0 | 0 | 17
Cc1cc(C)n2c(SC(C)C(=O)NC3(C#N)CCCCC3)nnc2n1 (stereo unspecified) | 0 | 0 | - | - | 0 | 0
CC(=O)/C(C#N)=C1\NC(=O)C(Cc2ccc(C)c(C)c2)S1 (stereo unspecified) | 0 | 0 | 25 | 0 | 0 | 0

Bioassay records deposited in PubChem BioAssay by several laboratories.
